The values below come from PubChem BioAssay (Tox21).

Records with an inconclusive call do not appear. Where a call stands in place of a potency, no number is given. A number with no mark means an inactive call. Activity calls are given as the source filed them. The call rests on the fitted dose curve; in most records, active means well fitted inhibition curve with a large enough effect in the repeat runs; inconclusive means weak or mixed curves, or effect the other way; inactive means no such curve, though single readings can be large or run the other way.

The target in this assay is Nuclear receptor subfamily 1 group I member 3 (Homo sapiens) (UniProt Q14994). In words: qHTS assay to identify small molecule antagonists of the constitutive androstane receptor (CAR) signaling pathway (AID 1224838).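 Further: HepG2 cells stably expressing hCAR with CYP2B6 luciferase reporter stimulated by CITCO; nearly all actives have a fitted effect of over 40% in size.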 The following applies: HepG2-CYP2B6-hCAR luciferase, CITCO-stimulated, 24 h; series mostly up to 92.4 µM. The source says: U.S. Tox21 Program National Center for Advancing Translational Sciences [NCATS] NIH Chemical Genomics Center [NCGC] U.S. Environmental Protection Agency [EPA] National Institutes of Environmental Health Sciences [NIEHS] National Toxicology Program [NTP] U.S. Food and Drug Administration [FDA] Tox21 Assay Overview: The constitutive androstane receptor (CAR) is a nuclear receptor which regulates multiple drug metabolizing enzymes (DMEs) and transporters. Activating CAR will generally increase the transcription and subsequent translation of CYP2B6 and CYP3A4. These two DMEs represent about 50% of the drug metabolizing potential in the body. When CAR is deactivated, the metabolizing potential in the body will decrease, subsequently increasing the toxicity in the body or lowering the therapeutic potential of a pro-drug. Recently, there have also been studies performed indicating CARs role in energy metabolism and cancer therapy. Therefore, inhibiting CARs activity could have a potential effect on diabetes and cancer. Identifying environmental toxins and compounds which modulate CAR, through the use of the Tox21 10K compound collection, will be an important step in determining the toxicity and potential therapeutic effects these factors will have on the human body.
Nuclear receptor subfamily 1 group I member 3 (Homo sapiens), sequence (Q14994 whole entry, looked up): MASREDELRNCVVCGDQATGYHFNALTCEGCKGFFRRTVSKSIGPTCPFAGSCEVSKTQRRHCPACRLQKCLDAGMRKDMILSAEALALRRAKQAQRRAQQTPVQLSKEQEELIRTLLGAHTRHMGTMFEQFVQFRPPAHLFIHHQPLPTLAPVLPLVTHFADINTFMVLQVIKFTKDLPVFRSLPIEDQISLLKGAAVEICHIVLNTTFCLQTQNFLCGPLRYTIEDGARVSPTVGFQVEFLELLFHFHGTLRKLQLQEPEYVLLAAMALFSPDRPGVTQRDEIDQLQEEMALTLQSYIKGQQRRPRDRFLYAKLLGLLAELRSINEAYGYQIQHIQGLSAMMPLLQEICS
Tox21 Assay Protocol Summary: A double-stable (hCAR and CYP2B6-2.2kb) transfected cell line, derived from human hepatoma (HepG2) cells, was utilized for the duration of the quantitative high-throughput screens. The HepG2-CYP2B6-hCAR cells suspended in DMEM culture medium supplemented with 10% FBS, 5 ug/mL blasticidin, 0.5 mg/mL geneticin, 100 U/mL penicillin and 100 ug/mL streptomycin were dispensed at 2500 cells/4 uL/well in 1536-well white solid bottom plates using a Multidrop Combi. After the assay plates were incubated at 37 C/5% CO2 for 4 hrs, 23 nL of compounds at 15 concentrations (from 5-48 columns) or positive control (from 1 to 4 columns) were transferred to the assay plates using a Pintool station. One uL of CITCO, was added using a Flying Reagent Dispenser to generate a final concentration of 50 nM CITCO inside each well. After a 24 hr incubation period at 37 C/5% CO2, four uL of ONE-Glo reagent was added into the assay plates using a Flying Reagent Dispenser. After a 30 min incubation period at room temperature, the luminescence intensity in the assay plates was measured using a ViewLux plate reader.
(In qHTS, concentration-response curves come from the screen itself.)
Consider `CCCCOC(=O)c1ccccc1C(=O)O`, for which the Potency entry is “inactive”.
On the same count and under the same terms, in the case of `N#CCBr` it was “inactive”; in that of `O=C(O)c1cccc(Cl)c1`, “inactive”.
Same read-out and setting: in the case of `CCCSC(=O)Cl` it was “inactive”; in that of `Cc1cc(C)c(C(=O)P(=O)(C(=O)c2c(C)cc(C)cc2C)c2ccccc2)c(C)c1`, “inactive”.
`CCOP(=S)(OCC)SCSc1ccc(Cl)cc1`: the Potency result was “inactive”.
As for `CNC(=O)Oc1ccccc1C1OCCO1`, the Potency entry is “inactive”.
On the same count and under the same terms, in the case of `CNC(=O)Oc1ccc(N(C)C)c(C)c1` it was “inactive”; in that of `COP(=S)(OC)Oc1c(Cl)cc(C)cc1Cl`, “inactive”.
On the same count and under the same terms, the same measure for `CNC(=O)Oc1c(C(C)(C)C)cc(C)cc1C(C)(C)C`: “inactive”; for `CC(=O)[C@H]1CC[C@H]2[C@@H]3CC[C@H]4C[C@H](O)CC[C@]4(C)[C@H]3C(=O)C[C@]12C`: “inactive”.
For the molecule `COc1cccc(C(=O)NN(C(=O)c2cc(C)cc(C)c2)C(C)(C)C)c1C`, the Potency entry is “inactive”.
Same read-out and setting: the same measure for `Oc1c(Cl)cccc1Cl`: “inactive”; for `CC(Oc1ccc(Oc2ncc(C(F)(F)F)cc2Cl)cc1)C(=O)O` (stereo not given): “inactive”; for `CCOC(=O)/C=C(C)/C=C/C[C@@H](C)CCCC(C)C`: “inactive”.
For `CS(=O)(=O)c1cc(C(F)(F)F)ccc1C(=O)c1cnoc1C1CC1`, the Potency result was “inactive”.
Still for that read-out and setting: in the case of `OCCSCSCCO` it was “inactive”; in that of `Nc1c(Br)cc([N+](=O)[O-])cc1[N+](=O)[O-]`, “inactive”.
With `CC1=C(C(=O)O)N2C(=O)[C@@H](N)[C@H]2SC1`, the activity, negative = inhibition was 17.2% [at 19 µM].
With `CC(C(O)c1ccccc1)N(C)C/C=C/c1ccccc1` (stereo not given), the Potency entry was “inactive”.
Still for that read-out and setting: in the case of `CN1C[C@@H](NS(=O)(=O)N(C)C)C[C@@H]2c3cccc4c3c(cn4C)C[C@H]21` it was “inactive”.
On the same count and under the same terms, in the case of `CC(C)(C)C(=O)C(Oc1ccc(Cl)cc1)n1cncn1` (stereo not given) it was “inactive”.
For the molecule `COc1cc(OC)nc(NC(=O)NS(=O)(=O)c2ncccc2OCC(F)(F)F)n1`, the Potency result is “inactive”.
Take `CC(C)NCC(O)c1ccc(N)c(C#N)c1` (stereo not given): the Potency result was “inactive”.
For the molecule `CC(C)[N+](=O)[O-]`, the Potency result was “inactive”.
`CCC(=O)c1ccccc1`: the Potency entry is “inactive”.
For `CCOc1nc(C(Cl)(Cl)Cl)ns1`, the Potency entry was “inactive”.
Regarding `CC1CN1P(=O)(N1CC1C)N1CC1C` (stereo not given), the Potency result was “inactive”.
On to `ClCC(Cl)(Cl)Cl`, for which the Potency entry was “inactive”.
The same measure, in the same setting: in the case of `CCS(=O)(=O)CCSP(=O)(OC)OC` it was “inactive”; in that of `CC1CCCCC1NC(=O)Nc1ccccc1` (stereo not given), “inactive”.
In the case of `N#Cc1c(Cl)cccc1Cl`, the Potency result was “inactive”.
Take `O=C(Nc1ccccc1)c1ccccc1I`: the Potency result is “inactive”.
On to `CCS(=O)(=O)C(C)(C)S(=O)(=O)CC`, for which the Potency entry is “inactive”.
The same measure, in the same setting: in the case of `CCC1(c2ccccc2)C(=O)NC(=O)NC1=O` it was “inactive”.
Still for that read-out and setting: in the case of `O=[N+]([O-])c1cccc2cccnc12` it was “inactive”.
For the molecule `CN/C(=N\[N+](=O)[O-])NCC1CCOC1` (stereo not given), the Potency entry is “inactive”.
Same read-out and setting: the same measure for `CC(=O)CC(c1ccc(Cl)cc1)c1c(O)c2ccccc2oc1=O` (stereo not given): “inactive”; for `COC(=O)C(c1ccccc1)C1CCCCN1` (stereo not given): “inactive”.
Consider `COc1ncc(F)c2nc(S(=O)(=O)Nc3c(F)cccc3F)nn12`, for which the Potency result is “inactive”.
